For 39 compounds, growth results are on record in PubChem BioAssay (NCI).

Compounds without any hit were thinned out: in the full panel of roughly 83,000, 20% have a hit.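 Cells were grown in 96-well plates and exposed to the test compound at a single concentration for 48 hours; results are reported as percent growth, with values below 10 considered active.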 Unmarked numbers belong to inactive results. Calls of active or inactive are those of the source.

In the first assay the test system is A498 renal. As to the kind of experiment: NCI-60 one-dose screen, 48 h (100 = growth as untreated, 0 = no growth, -100 = all killed). To be noted: 10 µM unless noted.
In the case of `CN1CCCCC1CCN1c2ccccc2Sc2ccc(Br)cc21` (configuration not stated), the growth was 66.7%. The same measure, in the same setting: then `O=C1Nc2ccc(Br)cc2C12CC(c1ccccc1)=NN2` (configuration not stated), with 46.4%; and `O=C(N/N=C/c1ccc(O)cc1O)c1cccnc1`, with 92%. On the same count and under the same terms, the same measure for `O=C(Nc1ccc(F)cc1)Nc1ccc(CCO)cc1`: 85.9%; for `C[C@@H]1CC[C@@H]2[C@@H]1[C@H](OC(=O)/C=C/c1ccccc1)[C@]1(C3CCCCC3)C[C@@H](OC(=O)CO)[C@@]2(C)O1`: -31.7% (active). As for `O=C1Nc2ccccc2/C1=C/C(=N/c1nnc(-c2ccccc2)s1)c1ccccc1`, the growth was 106%. The same measure, in the same setting: then `CCCCCCCCOC(=O)CC[C@@H](C)[C@H]1CC[C@H]2[C@@H]3[C@H](OC(=O)CCN)C[C@@H]4C[C@H](OC(=O)CCN)CC[C@]4(C)[C@H]3C[C@H](OC(=O)CCN)[C@]12C`, with 131%.

The next assay deals with CCRF-CEM leukemia. The assay is described as above. Conditions: 10 µM unless noted.
On to `Nc1cc2nc3ccccc3sc-2cc1=O`, for which the growth is 18.4%. Consider `Cc1noc(C)c1-c1cc(O)cc(C(O)c2ccccc2)c1` (configuration not stated), for which the growth is 46.7%. `CCCCCC(=O)N(CCCC)CCCC`: the growth is 99.1%. For `COc1ccc(/C=N\NC(=O)c2ccncc2)cc1O`, the growth was 99.3%. On to `O=C(Cn1cc(CN2C(=O)c3ccccc3S2(=O)=O)nn1)Nc1ccc([N+](=O)[O-])cc1Cl`, for which the growth is 93.4%.

On to `Oc1ccc(Nc2nccc(-c3ccc4ccccc4c3)n2)cc1`, for which the growth was 9.76% (active). The same measure, in the same setting: then `O=C1C=CC(=O)c2c1nc1n2CCCC1`, with 58.8%; and `Cc1cc(Nc2nc(N3CCOCC3)nc3ccccc23)n[nH]1`, with 65.6%. On the same count and under the same terms, then `Cc1ccc(C2CC3c4ccccc4C2C2CCCCN32)cc1` (configuration not stated), with 92.2%. With `Cc1csc2ccc(Cl)cc12`, the growth is 108%. With `O=S(=O)(Nc1ccc(F)c(Cl)c1)c1ccc(-c2cnc(C3CC3)o2)cc1`, the growth is 19.6%.

Consider `CC#Cc1nc2ccccc2c(=O)[nH]1`, for which the growth was 19.6%.

In the case of `C[C@H](CCC(=O)O)[C@H]1CC[C@H]2[C@@H]3CC[C@@H]4/C(=C\c5ccco5)C(=O)/C(=C\c5ccco5)C[C@]4(C)[C@H]3CC[C@]12C`, the growth is 0.613% (active).

Take `Cc1cc(Nc2nc(-c3cccnc3)nc3ccccc23)n[nH]1`: the growth is 57.3%. Consider `COc1cc(OC)c(/C=C/c2cc[n+](C)c3ccccc23)c(OC)c1`, for which the growth was 7.13% (active). On the same count and under the same terms, the same measure for `CCCCCCCCCCCCCCCC[N+]1(CC)CCCC1`: -67% (active); for `CC(=O)OCC(=O)C1CCC=CC1OC(C)=O` (configuration not stated): 99.7%; for `COC1C/C(=N\O)C2OC(c3ccccc3)OCC2O1` (configuration not stated): 96.1%. The same measure, in the same setting: then `CC[C@H](Nc1nc(N)nc(C)c1C#N)c1nc2cccc(NCc3ccc(C(=O)NO)cc3)c2c(=O)n1-c1ccccc1`, with 0.318% (active); and `Cc1nn(-c2ccccc2)c2nc(C)n(-c3ccc(Br)cc3)c(=O)c12`, with 13.6%. Same read-out and setting: the same measure for `Cc1ccc2c(NCCCN(C)C)c3c(C)nn(C)c3nc2c1`: 31.7%. Take `NC(CC(=O)O)C(=O)OCc1ccccc1` (configuration not stated): the growth was 108%. For `NCCN1CCN(c2nccc(-c3ccc4ccccc4c3)n2)CC1`, the growth is 18%. The same measure, in the same setting: then `Nc1ccc(Nc2nccc(-c3ccc4ccccc4c3)n2)cc1`, with 27.3%; and `CCCNc1nc(SC)nc(-c2cccc(N)c2)c1C#N`, with 108%; and `CN(C)CCOc1ccc(-c2nc3ccc(-c4nc5ccc(N6CCN(C)CC6)cc5[nH]4)cc3[nH]2)cc1`, with 85.4%. Same read-out and setting: the same measure for `CCCCCCCCCCCCN1CCCC(C)C1` (configuration not stated): 44.7%; for `COc1ccc(-c2nc(Nc3cc(C)[nH]n3)c3ccccc3n2)cc1`: 49.3%; for `CN[C@@]12CC3(C=CC(=O)C=C3)O[C@]1(Cc1ccc(OC)cc1)N(C)C(=O)N2`: 7.27% (active). On the same count and under the same terms, the same measure for `COc1cc2cc(COc3nccc(-c4ccc(Cl)cc4)n3)c(=O)[nH]c2cc1OC`: -20.5% (active).

On to `Cc1ccc(S(=O)(=O)N(CCc2ccc(Cl)cc2)S(=O)(=O)c2ccc(C)cc2)cc1`, for which the growth was 83.7%.

As for `CC[C@H](Nc1cc(C)nc(N)n1)c1nc2cccc(NCc3ccc(C(=O)NO)cc3)c2c(=O)n1-c1ccccc1`, the growth is -11% (active).

Turning to `CN1CCCCC1CCN1c2ccccc2Sc2ccc(Br)cc21` (configuration not stated), the growth was 32.6%.

Turning to `O=C1Nc2ccc(Br)cc2C12CC(c1ccccc1)=NN2` (configuration not stated), the growth is 32.3%. With `O=C(N/N=C/c1ccc(O)cc1O)c1cccnc1`, the growth was 5.78% (active).
